Results on eight sequences are retold here after the supplement of paper PMC6555819.

Test in all cases: PBM binding z-score (relative to random genomic background probes); higher = stronger binding; sequences stand for … in GC…GCGATTGACAGCGTAGAATGAAGG
Assay [1] relates to FXR:RXRa (NR concentration 270 nM, RXRa partner concentration 90 nM). An outline of the steps: (§1)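 Scanned fluorescence from custom Agilent 4×180K protein-binding microarrays was regression-normalized. Binding z-scores use random background probes as reference. Ligand-free nuclear receptor dimers were incubated on the arrays for 1 h and detected with antibodies against each partner (one per run).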

Assay [2] concerns LXRa homodimer (NR concentration 270 nM). An outline of the steps:
as §1

Assay [3] relates to LXRb homodimer (NR concentration 270 nM). An outline of the steps:
as §1

For assay [4], the system named is PPARa:RXRa (NR concentration 270 nM, RXRa partner concentration 90 nM). The method in brief:
as §1

Assay [5] relates to PPARg:RXRa (NR concentration 180 nM, RXRa partner concentration 90 nM). The method in brief: as §1
The subject of assay [6] is PPARg:RXRa 270nM:90nM, anti-RXR (NR concentration 270 nM, RXRa partner concentration 90 nM). An outline of the steps: as §1
Assay [7] relates to PPARg:RXRa 30nM:10nM, anti-RXR (NR concentration 30 nM, RXRa partner concentration 10 nM). The method in brief:
as §1

In assay [8] the test system is PPARg:RXRa 90nM:30nM, anti-RXR (NR concentration 90 nM, RXRa partner concentration 30 nM). The method in brief:
as §1

Assay [9] has as its system PPARg:RXRa DBDmut IVT, anti-RXR (DBD mutation: RXRa K156A/R161A, NR concentration 270 nM, RXRa partner concentration 90 nM). An outline of the steps:
as §1

For assay [10], the system named is PPARg:RXRa IVT, anti-PPARg (NR concentration 270 nM, RXRa partner concentration 90 nM). An outline of the steps: as §1
Assay [11] has as its system PPARg DBDmut:RXRa IVT, anti-PPARg (DBD mutation: PPARg1 K132A/R137A, NR concentration 270 nM, RXRa partner concentration 90 nM). The method in brief:
as §1

Assay [12] deals with PPARg DBDmut IVT, anti-PPARg (DBD mutation: PPARg1 K132A/R137A, NR concentration 270 nM). An outline of the steps:
as §1

For assay [13], the system named is PPARg homodimer (NR concentration 180 nM). The method in brief:
as §1

For assay [14], the system named is PXR:RXRa (NR concentration 270 nM, RXRa partner concentration 90 nM). An outline of the steps:
as §1

Assay [15] deals with PXR homodimer (NR concentration 270 nM). The method in brief:
as §1

Assay [16] relates to RARa:RXR (NR concentration 270 nM, RXRa partner concentration 90 nM). The method in brief:
as §1

Assay [17] relates to RARa homodimer (NR concentration 270 nM). The method in brief: as §1
Assay [18] deals with RARb:RXRa (NR concentration 270 nM, RXRa partner concentration 90 nM). An outline of the steps: as §1
Assay [19] has as its system RARb homodimer (NR concentration 270 nM). The method in brief: as §1
Assay [20] relates to LXRa:RXRa (NR concentration 270 nM, RXRa partner concentration 90 nM). An outline of the steps:
as §1

Take CCTACTGGTCCAAGGTCATTGATCAGTCAAAGCA: the PBM binding z-score in assay [1] was determined as 3.53; in assay [2] it was 2.3; in assay [3], 0.894; in [4], 3.59; in assay [5], 1.77; in assay [6] it was 3.04. Besides, the PBM binding z-score in assay [7] is 0.847; in assay [8], 2.12; in assay [9], 0.394; in assay [10], 1.68; in assay [11] it was -0.223; in assay [12], -0.605. Further, the PBM binding z-score in [13] came out at 3.61; in [14], 4.18; in assay [15], 2.61; in [16], 4.13; in assay [17], 1.23; in [18], 3.33. In [19], this sequence registered a PBM binding z-score of 3.76.

Turning to CCGAATAGGTTACGAGGGGGCATTCAGTGCGAAT, the PBM binding z-score stood at 3.52 in assay [1]; 7.98 in assay [20]; 2.43 in [2]; 3.85 in assay [4]; 2.08 in assay [5]; 3.71 in assay [6]. In addition, the PBM binding z-score came to 2 in assay [7]; 2.62 in assay [8]; 2.73 in assay [9]; 3.59 in [10]; 2.64 in assay [13]; 5.5 in [14]. For the same sequence, the PBM binding z-score stood at 5.9 in assay [15]; 3.8 in assay [16]; 0.865 in assay [17]; 2.89 in [18]; 2.69 in [19].

Consider CTATGTAGGTTACGGGGGTCATTCAGTTTGAAAG, for which the PBM binding z-score in assay [1] was 5.4; in assay [20], 5.54; in assay [2] it was 2.93; in assay [4], 6.13; in assay [5] it was 9.31; in [6] it was 7.81. For the same sequence, the PBM binding z-score in assay [7] was 5.47; in assay [8], 7.92; in assay [9], 7.41; in assay [10], 7.98; in [13], 2.65; in assay [14], 6.2. In addition, the PBM binding z-score came to 10.9 in assay [15]; 6.09 in assay [16]; 0.56 in [17]; 3.71 in [18]; 4.09 in assay [19].

In the case of ATCTCTAGGTTAAGATAGTTCAGTGAATGCAAAT, the PBM binding z-score was 0.821 in assay [1]; 2.52 in [2]; 0.754 in [3]; 1.77 in assay [4]; 1.39 in assay [5]; 1.66 in assay [6]. Further, the PBM binding z-score in assay [7] stood at 0.609; in assay [8], 1.15; in [9], 3.33; in [10], 3.25; in assay [11], 1.33; in [12] it was 1.32. The PBM binding z-score worked out at 1.36 in assay [13]; 3.05 in assay [14]; 0.756 in assay [15]; 1.53 in assay [16]; 2.08 in assay [17]; 2.01 in [18]. This sequence also displayed a PBM binding z-score in assay [19] of 1.9.

On to CGTCCAAGGTCATAGGAGGTCAATGAAGACAGAT, for which the PBM binding z-score in assay [1] came out at 7.84; in assay [20] it was 7.73; in assay [2] it was 6.78; in assay [3], 1.44; in assay [5], 5.9; in assay [6], 6.13. For the same sequence, the PBM binding z-score in assay [7] worked out at 2.88; in assay [8], 5.04; in [9], 3; in [10] it was 5.13; in assay [11] it was 0.774; in assay [12], 0.632. The PBM binding z-score amounted to 4.29 in [13]; 7.13 in assay [14]; 6.06 in assay [15]; 6.16 in [16]; 1.49 in [17]; 5.71 in [19].

In the case of CCTTACGGGTCACTGACAGGTTATAGCGTTTGGA, the PBM binding z-score in assay [1] came out at 5.14; in [2], 0.362; in [3] it was 0.00055; in assay [4] it was 5.13; in assay [5] it was 4.5; in assay [6], 4.32. Moreover, the PBM binding z-score in [7] is 1.5; in [8] it was 2.78; in assay [9] it was 2.91; in assay [10] it was 3.67; in [11], -0.0392; in [12], -0.319. Moreover, the PBM binding z-score in [13] is 2.56; in [14] it was 3.48; in [15], 0.179; in assay [16], 3.97; in assay [17], 0.964; in assay [18], 3.88. In assay [19], this sequence yielded a PBM binding z-score of 3.34.

GCTGCTAGGTCAACTGATGGTCATCTAAAGCTCG: the PBM binding z-score is 4.19 in assay [1]; 0.86 in assay [2]; 0.134 in [3]; 3.75 in assay [4]; 2.92 in assay [5]; 3.32 in [6]. Further, the PBM binding z-score in assay [7] was found to be 0.892; in assay [8] it was 2.34; in [9], 5.18; in assay [10] it was 4.36; in assay [11], 0.236; in assay [12], 0.14. Also, the PBM binding z-score is 2.42 in assay [13]; 2.17 in assay [14]; -0.491 in assay [15]; 3.74 in [16]; 0.102 in [17]; 4.32 in assay [18]. Also, the PBM binding z-score in [19] came out at 3.66.

Consider ATATGTAGGTTAGGGGTCATTCAGGTTGGTTCGC, for which the PBM binding z-score was 6.13 in assay [1]; 5.98 in assay [20]; 4.58 in assay [2]; 3.55 in assay [3]; 11.4 in assay [5]; 9.8 in assay [6]. Further, the PBM binding z-score in assay [7] was determined as 10.2; in [8] it was 11; in assay [9], 7.09; in assay [10], 7.13; in assay [11] it was 1.75; in assay [12], 2. For the same sequence, the PBM binding z-score in assay [13] was determined as 5.22; in assay [15], 6.76; in [17], 2.76; in assay [18] it was 3.82; in assay [19] it was 4.47.
